NALP3 yeast inh = NALP3 inhibition in yeast; Yeast reconstituted NLRP3/ASC/caspase-1, beta-gal luminescence, 24 h; inhibition, % at 10 µM; 330,000 compounds, 0.39% hits; AID 2825;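 active = inhibition of 50% or more; inactive = inhibition below 50%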;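 note: plate controls were induced DMSO wells for no effect and uninduced yeast grown without galactose for full effect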
PfHsp90 set2 = growth inhibition of yeast expressing Plasmodium Hsp90; 310,000 compounds, 0.32% hits; inhibition, % at 9.4 µM; S. cerevisiae expressing PfHsp90, BacTiter-Glo ATP, 48 h; yeast lacking PDR1 and PDR3 efflux regulators;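 active = every replicate shows inhibition above about 80%, whatever the replicate mean, limit read from the data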;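 note: 0% = DMSO neutral controls and 100% = 20 µM radicicol positive controls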
tim10-1 inh = growth inhibitors of tim10-1 mutant yeast. inhibition, % at 20 µM. S. cerevisiae tim10-1 ts strain growth, BacTiter-Glo, 24 h. 330,000 compounds, 2.2% hits;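 active = inhibition of at least 40%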;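 note: mutant grown at 25 °C; 0% = DMSO wells with yeast and 100% = wells holding no yeast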
SKKanGAS inh = blocks kanamycin growth of S. pyogenes SKKanGAS strain; BacTiter-Glo, 6 h; inhibition, % at 7.5 µM; 300,000 compounds, 1.3% hits; AID 1662;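 active = mean replicate score, as percent of positive control median, at least 50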;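 note: strain carries kanamycin resistance gene driven by streptokinase promoter and grows in 40 µg/ml kanamycin; loss of luminescence reflects streptokinase promoter inhibition or plain growth inhibition; 0% = median of DMSO wells and 100% = positive control at its reference dose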
tim23-1 inh = growth inhibitors of tim23-1 mutant yeast. AID 463212. S. cerevisiae tim23-1 growth, BacTiter-Glo luminescence, 24 h. inhibition, % at 20 µM. 330,000 compounds, 1.3% hits;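 active = growth inhibition of the mutant yeast at or above 50%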;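 note: temperature-sensitive mutant grown at 25 °C; plate controls were DMSO-treated mutant yeast for no effect and medium wells lacking yeast for full effect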
TIM10 inh = growth inhibitors of TIM10 yeast strain; 330,000 compounds, 1.4% hits; AID 463195; S. cerevisiae TIM10 strain growth, BacTiter-Glo luminescence, 24 h; inhibition, % at 10 µM;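 active = inhibition of 40% or more at the single tested concentration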;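 note: wild-type TIM10 isogenic control strain grown at permissive 25 °C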
NALP3 confirm = confirmation of NALP3 inhibitors in yeast; shares compounds with NALP3 yeast inh; 1,300 compounds, 81% hits; yeast expressing human NALP3, luminescence; inhibition, % at 10 µM; in the data active = inhibition above about 48%
Casp1 ASC ctr = counter-screen for NALP3 inhibitors: yeast caspase-1-ASC; shares compounds with NALP3 yeast inh; yeast expressing Caspase-1-ASC, luminescence counter screen; inhibition, % at 10 µM; 1,000 compounds, 66% hits; AID 488784
NALP3 yeast rt = retest-confirmed inhibitor of NALP3 in yeast; inhibition, % at 10 µM; yeast expressing human NALP3, luminescence read-out; 1,000 compounds, 53% hits; AID 488794; shares compounds with NALP3 yeast inh
Starred values were filed as active, the others as inactive; · = no result given. This is a sample that favours compounds with a hit; in the whole collection about 4.5% have one here. Cut-off read from the data, not from the text of the source, unless noted: active = inhibition above about 50%; inactive = the rest.

SMILES	NALP3 yeast inh	PfHsp90 set2	tim10-1 inh	SKKanGAS inh	tim23-1 inh	TIM10 inh	NALP3 confirm	Casp1 ASC ctr	NALP3 yeast rt
CC1CCCC(NC(=O)NC(=O)COC(=O)c2ccc(O)cc2O)C1C (stereo not given)	6	-13	10	·	26	17	·	·	·
C/C=C/c1ccc(OCC(=O)O)c(OC)c1	-16	-11	14	-6	-2	11	·	·	·
COC(=O)C12CCC3(SCCS3)C(C(=O)OC)(CCC13SCCS3)C2	58*	23	24	-9	35	22	22	·	·
CC(=O)O[C@H]1CC[C@@]2(C)C(CCC3C2CC[C@]2(C)OC(=O)CCC32)C1 (stereo not given in full)	60*	·	-49	8	-33	-47	58*	59*	35
COc1ccc(/C=C/C(=O)Nc2cc(C)on2)cc1	32	-4	-20	2	2	2	·	·	·
Cc1ccc(-c2cc(N)nc(-c3ccccc3)c2)cc1	23	0	-26	0	-2	-13	·	·	·
N#C/C(C(=O)N1CCCCC1)=C1/N=C(N)c2ccccc21	11	28	2	-4	14	4	·	·	·
CCc1noc(C)c1C(=O)Nc1nc2ccc(F)cc2s1	68*	18	13	-2	36	2	78*	75*	66*
COc1ccc(OC)c(C(=O)Cn2nnc(-c3ccc(N4CCOCC4)cc3)n2)c1	13	-16	-7	9	-6	-3	·	·	·
N#C/C(=N\Nc1ccc(Cl)cc1)C(=O)c1ccccc1	55*	-14	28	30	22	-10	59*	73*	84*
CC(=O)CCN1C(=O)NC2(CCCc3ccccc32)C1=O (stereo not given)	4	25	-11	1	-1	2	·	·	·
O=C(CNc1cccc(C(F)(F)F)c1)Nc1cccc(S(=O)(=O)N2CCCC2)c1	-4	·	23	·	16	17	·	·	·
CC(C)Oc1ccc2c(=O)c(-c3ccccc3)coc2c1	58*	7	11	-5	26	-5	66*	40	37
Cn1c(=O)c(C(=O)NNC(=O)c2ccccc2Cl)c(O)c2ccccc21	66*	-25	19	51*	43	35	80*	54*	61*
CCc1cc(-c2n[nH]c(=S)n2CC)cs1	17	0	14	3	34	7	·	·	·
FC(F)(F)c1cc(-c2ccccc2)nc(NCc2cccnc2)n1	54*	-20	13	27	0	21	24	·	·
CC1=CC2=NC(=O)/C(=C\c3cccn3CCOc3cccc(C)c3)C(=N)N2O1	60*	15	14	-2	28	12	3	·	·
CC(C)CN(C(=O)C1CCCO1)C1CCS(=O)(=O)C1 (stereo not given)	2	·	1	-8	9	9	·	·	·
Cc1ccc(C(=O)NC(=S)NNC(=O)c2cccc([N+](=O)[O-])c2)cc1	31	-10	-5	74*	23	14	·	·	·
Cc1onc(-c2ccccc2Cl)c1C(=O)N1C=CC(C(F)(F)F)=NCC1	50*	1	7	0	21	13	66*	45	53*
COc1cc(C(C[N+](=O)[O-])c2c(N)n(C)c(=O)n(C)c2=O)ccc1O (stereo not given)	50*	-6	-4	1	48	28	32	·	·
Fc1ccccc1-c1nc2ccccc2[nH]1	60*	35	-19	6	41	6	58*	54*	60*
CCCCOc1ccc(C(=O)Oc2ccc(C)nc2)cc1	80*	-17	30	12	32	21	87*	92*	84*
O=C(C[n+]1ccccc1)N/N=C/c1cc(Br)ccc1O	64*	-1	21	8	18	17	66*	51*	66*
Cc1cccc(Nc2nc(N)c([N+](=O)[O-])c(N3CC(C)OC(C)C3)n2)c1 (stereo not given)	15	-2	8	-5	30	24	·	·	·
SMILES	NALP3 yeast inh	PfHsp90 set2	tim10-1 inh	SKKanGAS inh	tim23-1 inh	TIM10 inh	NALP3 confirm	Casp1 ASC ctr	NALP3 yeast rt
CC(NC(=O)CSc1ncccn1)c1ccc(Cl)cc1Cl (stereo not given)	-3	-3	27	2	17	2	·	·	·
CN1CCN(c2ccc(NC(=O)c3cccc(OCc4ccccc4)c3)cc2)CC1	50*	53	-20	-3	-81	-22	55*	39	37
CCCCOC(=O)Nc1nnc(CCc2ccccc2)s1	52*	-15	13	-2	22	21	33	·	·
CC(=O)c1c(O)cc(=O)n(-c2ccccc2)c1-c1ccc(C)cc1	-6	2	2	-3	-1	8	·	·	·
CCc1ccc(N=Nc2ccc(O)c3[nH]cnc23)cc1	51*	-16	29	·	37	25	43	24	34
CCOC(=O)C1=CC[C@H]2c3c(c4ccccc4n3C)C[C@H]1N2C	16	17	7	·	14	-6	·	·	·
Cc1cc2nc(N3C(=O)CNC3=S)sc2cc1C	69*	11	12	85*	27	26	82*	·	·
Nc1c(-c2ccccc2)cnn1-c1cccc(Cl)c1	50*	-2	-56	12	34	-57	76*	59*	54*
NCCc1nnc(SCc2c(F)cccc2Cl)o1	77*	-5	4	1	2	-1	88*	72*	83*
Cc1noc(C)c1C(=O)Nc1nc2ccc(F)cc2s1	65*	57	27	·	39	14	50*	62*	54*
N#CC(c1ccccc1O)N1N=C(c2ccccc2)CC1c1ccccc1 (stereo not given)	26	11	-39	6	23	27	·	·	·
COc1cc(C(=O)O/N=C(\N)c2cccc([N+](=O)[O-])c2)cc(OC)c1OC	6	-12	4	-4	10	11	·	·	·
O=C(COn1nnc2ccc(Cl)cc21)Nc1ccc(F)cc1	-20	-1	20	13	29	28	·	·	·
Cc1ccc2c(=O)cc(C(=O)Nc3ccc(S(=O)(=O)Nc4onc(C)c4C)cc3)oc2c1	0	16	-11	3	2	6	·	·	·
CCOC(=O)c1nc(C)nc(Sc2n[nH]c(-c3cc(Cl)cc(Cl)c3)n2)c1C	51*	2	11	11	23	10	31	·	·

Assay outcomes from PubChem.
